# Results from PubChem BioAssay AID1159580 (chemical genetic matrix, 2015).
# Values joined by “and” are separate entries in the source; they are usually repeats but may differ in a detail not shown here. Equal values may be shown once. Among all 5,500 compounds or so, about 2,000 (36%) were called active. Another 18% or so got no clear call; they are omitted. The list shows a part of the results. A number with no mark means an inactive call. No stated cut-off is given here; in the data, active means normalized growth mostly below about 0.91 (no sharp cut-off); inconclusive means no clear call, values can overlap the other calls; inactive means mostly above about 0.92.
# Experiment: chemical genetic growth profiling, strain panel (AID 1159580);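 further: tested at 20 µM; growth read once vehicle control cultures reached saturation at 30 °C; 1 = growth at the plate median or of vehicle wells; lower values mean less growth of the strain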
# Conditions: S. cerevisiae deletion strains, growth OD
smiles,measurement,setting,value
COc1c2occc2cc2ccc(=O)oc12,normalized growth,"locus YAL013W, strain DEP1, hits give low values",0.992
same,normalized growth,"locus YAL021C, strain ccr4, hits give low values",0.966
same,normalized growth,"locus YAL026C, strain drs2, hits give low values",0.954
same,normalized growth,"locus YAL030W, strain snc1, hits give low values",0.975
same,normalized growth,"locus YBL061C, strain skt5, hits give low values",0.973
same,normalized growth,"locus YBR009C, strain hhf1, hits give low values",0.878 (active)
same,normalized growth,"locus YBR021W, strain FUR4, hits give low values",1.08
same,normalized growth,"locus YBR023C, strain chs3, hits give low values",0.926
same,normalized growth,"locus YBR171W, strain sec66, hits give low values",0.945
same,normalized growth,"locus YBR229C, strain ROT2, hits give low values",1.01
same,normalized growth,"locus YBR231C, strain swc5, hits give low values",1.03
same,normalized growth,"locus YBR279W, strain paf1, hits give low values",0.98
same,normalized growth,"locus YCL011C, strain gbp2, hits give low values",0.88 (active)
same,normalized growth,"locus YCL016C, strain dcc1, hits give low values",0.888 (active)
same,normalized growth,"locus YCL029C, strain bik1, hits give low values",0.976
same,normalized growth,"locus YCL061C, strain MRC1, hits give low values",0.931
same,normalized growth,"locus YCL069W, strain vba3, hits give low values",0.96
same,normalized growth,"locus YCR088W, strain abp1, hits give low values",0.998
same,normalized growth,"locus YDL005C, strain med2, hits give low values",0.987
same,normalized growth,"locus YDL035C, strain GPR1, hits give low values",0.956
same,normalized growth,"locus YDL040C, strain nat1, hits give low values",0.995
same,normalized growth,"locus YDL074C, strain BRE1, hits give low values",0.908
same,normalized growth,"locus YDL101C, strain DUN1, hits give low values",0.958
same,normalized growth,"locus YDL134C, strain PPH21, hits give low values",0.997
same,normalized growth,"locus YDL185W, strain tfp1, hits give low values",0.928
same,normalized growth,"locus YDL192W, strain arf1, hits give low values",0.969
same,normalized growth,"locus YDR001C, strain nth1, hits give low values",0.983
same,normalized growth,"locus YDR069C, strain doa4, hits give low values",0.964
same,normalized growth,"locus YDR101C, strain arx1, hits give low values",0.993
same,normalized growth,"locus YDR137W, strain rgp1, hits give low values",0.954
same,normalized growth,"locus YDR150W, strain NUM1, hits give low values",0.952
same,normalized growth,"locus YDR159W, strain sac3, hits give low values",1.02
same,normalized growth,"locus YDR162C, strain NBP2, hits give low values",0.931
same,normalized growth,"locus YDR195W, strain ref2",1.17 [resistant] (active)
same,normalized growth,"locus YDR297W, strain sur2, hits give low values",0.978
same,normalized growth,"locus YDR318W, strain mcm21, hits give low values",0.953
same,normalized growth,"locus YDR334W, strain swr1, hits give low values",0.919
same,normalized growth,"locus YDR335W, strain msn5, hits give low values",0.982
same,normalized growth,"locus YDR388W, hits give low values",0.985
same,normalized growth,"locus YDR392W, strain spt3, hits give low values",0.852
same,normalized growth,"locus YDR502C, strain sam2, hits give low values",0.957
same,normalized growth,"locus YEL003W, strain gim4, hits give low values",0.988
same,normalized growth,"locus YEL037C, strain rad23, hits give low values",0.944
same,normalized growth,"locus YEL061C, strain CIN8 (second series), hits give low values",0.981
same,normalized growth,"locus YEL061C, strain CIN8, hits give low values",0.999
same,normalized growth,"locus YER015W, strain faa2, hits give low values",0.965
same,normalized growth,"locus YER016W, strain bim1, hits give low values",1
same,normalized growth,"locus YER110C, hits give low values",0.948
same,normalized growth,"locus YER111C, strain swi4, hits give low values",0.973
same,normalized growth,"locus YER155C, strain BEM2 (second series), hits give low values",0.866
same,normalized growth,"locus YER155C, strain BEM2, hits give low values",1.03
same,normalized growth,"locus YER167W, strain BCK2, hits give low values",0.982
same,normalized growth,"locus YFR010W, strain ubp6, hits give low values",0.94
same,normalized growth,"locus YGL078C, strain dbp3, hits give low values",0.99
same,normalized growth,"locus YGL086W, strain mad1, hits give low values",0.961
same,normalized growth,"locus YGL167C, strain pmr1, hits give low values",0.998
same,normalized growth,"locus YGL173C, strain kem1, hits give low values",0.973
same,normalized growth,"locus YGL227W, strain vid30, hits give low values",0.988
same,normalized growth,"locus YGL240W, strain doc1, hits give low values",0.99
same,normalized growth,"locus YGL248W, strain PDE1, hits give low values",0.999
same,normalized growth,"locus YGL253W, strain hxk2, hits give low values",0.942
same,normalized growth,"locus YGR078C, strain PAC10, hits give low values",0.922
same,normalized growth,"locus YGR135W, strain pre9, hits give low values",0.935
same,normalized growth,"locus YGR229C, strain SMI1, hits give low values",0.948
same,normalized growth,"locus YGR252W, strain gcn5, hits give low values",0.817
same,normalized growth,"locus YHR013C, strain ard1, hits give low values",0.935
same,normalized growth,"locus YHR027C, strain rpn1, hits give low values",0.956
same,normalized growth,"locus YHR030C, strain SLT2, hits give low values",0.995 and 1.02
same,normalized growth,"locus YHR079C, strain IRE1 (second series), hits give low values",0.992
same,normalized growth,"locus YHR079C, strain IRE1, hits give low values",1.03
same,normalized growth,"locus YHR094C, strain hxt1, hits give low values",0.988
same,normalized growth,"locus YHR129C, strain ARP1, hits give low values",0.996
same,normalized growth,"locus YHR142W, strain chs7, hits give low values",0.856 (active)
same,normalized growth,"locus YHR200W, strain rpn10, hits give low values",0.928
same,normalized growth,"locus YIL066C, strain RNR3, hits give low values",0.933
same,normalized growth,"locus YIL073C, strain SPO22, hits give low values",0.865
same,normalized growth,"locus YIL125W, strain kgd1, hits give low values",1
same,normalized growth,"locus YIR030C, strain dcg1, hits give low values",0.998
same,normalized growth,"locus YJL092W, strain hpr5, hits give low values",0.917 (active)
same,normalized growth,"locus YJL095W, strain BCK1 (second series), hits give low values",0.982
same,normalized growth,"locus YJL095W, strain BCK1, hits give low values",0.911 and 1.02
same,normalized growth,"locus YJL115W, strain asf1, hits give low values",0.943
same,normalized growth,"locus YJL129C, strain trk1, hits give low values",0.987
same,normalized growth,"locus YJL134W, strain LCB3, hits give low values",0.985
same,normalized growth,"locus YJL154C, strain vps35, hits give low values",0.984
same,normalized growth,"locus YJL164C, strain tpk1, hits give low values",0.945
same,normalized growth,"locus YJL166W, strain qcr8, hits give low values",0.943
same,normalized growth,"locus YJL168C, strain set2, hits give low values",0.985
same,normalized growth,"locus YJL187C, strain SWE1 (second series), hits give low values",0.974
same,normalized growth,"locus YJL187C, strain SWE1, hits give low values",0.976
same,normalized growth,"locus YJR043C, strain POL32, hits give low values",0.953
same,normalized growth,"locus YJR066W, strain TOR1, hits give low values",0.969
